# Assay outcomes as filed in PubChem.
# KCNQ2 inh: blocks the rat KCNQ2 potassium channel; AID 2156; hit rate 1.1% among 310,000; O88943; CHO-K1 KCNQ2, FluxOR thallium flux, 20 min; stronger effect = lower value; B-score at 10 µM;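 active = fluorescence ratio B-score at most minus 3 library SDs, with starting brightness B-score within 2 library SDs, cut at about -5.5 in these data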
# KCNQ2 pot: enhances the rat KCNQ2 potassium channel; O88943; CHO-K1 KCNQ2, FluxOR thallium flux fluorescence; stronger effect = higher value; B-score at 10 µM; hit rate 0.54% among 310,000;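 active = fluorescence ratio B-score at least 3 SD of library B-scores, with initial fluorescence B-score within 3 of them, cut at about 5.3 in these data; same plate scores as AID 2156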;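 note: B-score of peak minus minimum over baseline fluorescence ratio after K+ and Tl+ stimulus; positive B-score means potentiation of KCNQ2 with more thallium influx and brighter signal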
# KCNQ2 inh conf: confirmation of rat KCNQ2 potassium channel inhibitors | activity change, negative = inhibition, % at 10 µM | shares compounds with KCNQ2 inh | KCNQ2-expressing cells, thallium flux, inhibition; stronger effect = lower value | hit rate 57% among 1,000;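 note: 0% = vehicle wells and values are ratio percent relative to vehicle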
# KCNQ1 spec: selectivity of KCNQ2 inhibitors against human KCNQ1; activity change, negative = inhibition, % at 10 µM; shares compounds with KCNQ2 inh; hit rate 15% among 1,000; KCNQ1-expressing cells, FluxOR thallium flux fluorescence; stronger effect = lower value;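 active = activity change at least 3 SD of negative controls below their mean in both duplicate wells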;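 note: CHO cells stably transfected with KCNQ1 and depolarized by potassium stimulus; peak minus minimum fluorescence over baseline after thallium addition; 0% = vehicle negative control and -100% = blank without thallium stimulus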
# Target sequence (P51787 whole entry, looked up): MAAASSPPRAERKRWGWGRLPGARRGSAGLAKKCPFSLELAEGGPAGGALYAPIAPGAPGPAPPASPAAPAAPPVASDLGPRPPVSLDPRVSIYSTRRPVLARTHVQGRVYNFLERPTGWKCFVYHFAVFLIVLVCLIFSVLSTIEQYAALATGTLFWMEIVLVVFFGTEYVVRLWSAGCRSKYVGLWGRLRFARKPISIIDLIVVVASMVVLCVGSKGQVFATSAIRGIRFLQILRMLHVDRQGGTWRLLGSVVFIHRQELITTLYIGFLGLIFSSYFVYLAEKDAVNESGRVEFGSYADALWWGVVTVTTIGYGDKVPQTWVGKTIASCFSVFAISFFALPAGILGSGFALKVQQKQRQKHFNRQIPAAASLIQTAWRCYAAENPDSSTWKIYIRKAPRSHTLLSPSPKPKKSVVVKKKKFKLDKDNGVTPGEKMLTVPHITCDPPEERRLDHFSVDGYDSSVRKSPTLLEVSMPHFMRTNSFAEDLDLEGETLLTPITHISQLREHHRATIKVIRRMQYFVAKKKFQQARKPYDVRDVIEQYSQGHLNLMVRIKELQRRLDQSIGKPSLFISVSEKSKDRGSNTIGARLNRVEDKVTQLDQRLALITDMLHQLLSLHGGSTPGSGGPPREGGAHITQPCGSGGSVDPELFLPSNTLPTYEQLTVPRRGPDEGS
# CHO parental ctr: KCNQ2 inhibitor counter-screen hit in parental CHO cells | shares compounds with KCNQ2 inh | thallium flux counter-screen; stronger effect = lower value | activity change, % at 10 µM | hit rate 14% among 1,000;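 note: 0% = vehicle negative controls with stimulus buffer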
# KCNQ2 patch conf: confirmation of rat KCNQ2 potassium channel inhibitors; shares compounds with KCNQ2 inh; KCNQ2-expressing cells, automated patch clamp current; calls only at 10 µM; hit rate 49% among 550
# * = called active by the depositor; i = inactive; · = no result given; + = active, no number. Sampled rows, rich in hits. Any-hit rate of the full collection: about 1.6%. Unless noted, the rule behind the calls is not given here.
SMILES,KCNQ2 inh,KCNQ2 pot,KCNQ2 inh conf,KCNQ1 spec,CHO parental ctr,others
CC1(C)C(=O)Nc2ccccc2N1C(=O)COC(=O)/C=C/c1ccc(OC(F)F)cc1,i,·,·,·,·,
CCc1nc2ccccc2c(C(=O)Nc2cc(C)ccc2C)c1C,-7.5*,-7.5,i,i,i,
Cc1ccc(-n2c(-c3ccc(Br)cc3)c[n+]3c2CCc2ccc4cccnc4c2-3)cc1,-12*,-12,-45%*,-36%*,-30%*,
COc1cccc(NC(=O)C(NCC2CCCCC2)c2ccccc2)c1 (stereo not given),-10*,-10,-28%*,i,i,KCNQ2 patch conf=+
Cc1ccccc1CN(C)CC(=O)Nc1ccccc1Oc1ccccc1,-7.5*,-7.5,-32%*,-32%*,-26%*,KCNQ2 patch conf=i
Cc1ccc2c(c1)c1c3n2CCCNC3CCC1 (stereo not given),i,·,·,·,·,
O=C(NCC(c1ccco1)N1CCc2ccccc2C1)c1cccc(Br)c1 (stereo not given),-7.9*,-7.9,i,i,i,
COc1ccccc1CNC(=O)c1ccccc1NC(=O)C1=C(C)OCCS1,i,0.18,·,·,·,
Nc1nc(-c2cc(O)ccc2[N+](=O)[O-])cc(-c2ccccc2)c1[N+](=O)[O-],i,·,·,·,·,
CC(OC(=O)CCCN=C1NS(=O)(=O)c2ccccc21)C(=O)Nc1ccccc1[N+](=O)[O-] (stereo not given),i,0.83,·,·,·,
CSCC[C@H](NC(=O)N1CCn2c1nc1ccccc12)C(=O)NCC1CCCO1 (stereo not given in full),i,0.89,·,·,·,
Cc1ccc(N=Nc2c(N)[nH]n3c(=O)cc(-c4ccccc4)nc23)cc1,i,4.3,·,·,·,
CCCCn1c(-c2csc(CC)c2)n[nH]c1=S,i,1.9,·,·,·,
COc1ccc(-c2cc(C(=O)N3CCCCCC3)c3cc(C)ccc3n2)cc1,-8.5*,-8.5,-30%*,i,i,KCNQ2 patch conf=+
CCc1ccc(-c2cc(C)no2)cc1S(=O)(=O)N1CCC(C)CC1,i,·,·,·,·,
O=C(COc1ccccc1Cl)Nc1nnc(S(=O)(=O)N2CCCCCC2)s1,i,0.03,·,·,·,
COc1ccc2nc(SCc3ccccc3C)nc(C)c2c1,i,·,·,·,·,
O=C(CCNc1cccc(F)c1)c1cccc([N+](=O)[O-])c1,-6.7*,-6.7,i,i,i,
CC1CCC(=C(C#N)c2nc(-c3cc4ccccc4oc3=O)cs2)CC1 (stereo not given),-8.5*,-8.5,i,i,i,
CCn1cnc2c1c(=O)n(Cc1cccc([N+](=O)[O-])c1)c(=O)n2Cc1ccccc1,i,0.22,·,·,·,
CC1CN(S(=O)(=O)c2cc(C(=O)N(CCc3ccccc3)Cc3ccccc3)ccc2Cl)CC(C)O1 (stereo not given),-7.2*,-7.2,i,i,i,
CCn1cc(S(=O)(=O)Nc2cc(C)ccc2F)cn1,i,0.55,·,·,·,
Cc1ccc(-c2cc(C(=O)N(C)Cc3cnn(C)c3C)c3cc(Br)ccc3n2)cc1,i,·,·,·,·,
CCC(C(=O)OCC(=O)N1C(C)CCCC1C)c1ccccc1 (stereo not given),i,·,·,·,·,
CC1(C)c2cc(Cl)ccc2-n2c1cc(O)c(-c1ccccc1)c2=O,i,0.12,·,·,·,
SMILES,KCNQ2 inh,KCNQ2 pot,KCNQ2 inh conf,KCNQ1 spec,CHO parental ctr,others
N#CCCN(NC1=NS(=O)(=O)c2ccccc21)C(=O)c1ccccc1Br,i,0.44,·,·,·,
Cc1noc(C)c1CSc1nc2ccccc2c(=O)n1-c1ccc(F)cc1F,-7.3*,-7.3,-20%*,i,i,KCNQ2 patch conf=+
COc1ccc(CC(=O)Nc2c3c(nn2C(C)(C)C)CS(=O)(=O)C3)cc1OC,i,0.03,·,·,·,
O=C(c1ccccc1N1CCOCC1)N1CCCC(Nc2ccc(F)cc2)C1 (stereo not given),i,·,·,·,·,
COc1ccccc1NC(=O)C1=C(C)NC(SCC(=O)c2ccccc2)=C(C#N)C1c1ccco1 (stereo not given),-12*,-12,i,i,i,
Cc1c(NC(=S)Nc2ccc(Cl)cc2)c(=O)n(-c2ccccc2)n1C,i,·,·,·,·,
CN1C(=O)C(C)(C)c2cc(S(=O)(=O)NCC3CCC(C(=O)NCc4ccccc4)CC3)ccc21 (stereo not given),i,·,·,·,·,
C=CCSC1=N/C(=C\c2ccc3c(c2)OCO3)C(=O)S1,i,0.47,·,·,·,
COc1cc2cc(C(c3nnnn3C3CCCC3)N(C)C3CCCCC3)c(=O)[nH]c2cc1OC (stereo not given),-9*,-9,-36%*,i,i,KCNQ2 patch conf=+
C/C=C/C(=O)OCC(=O)Nc1cc(-c2cc(C)c(C)cc2C)nn1-c1ccccc1,i,·,·,·,·,
Cc1c(CCOC(=O)CC23CC4CC(CC(C4)C2)C3)sc[n+]1CC(=O)c1ccccc1,-8.5*,-8.5,-20%*,i,i,KCNQ2 patch conf=+
N[C@@H](Cc1cc(I)c(Oc2ccc(O)c(I)c2)c(I)c1)C(=O)O,i,0.38,·,·,·,
Cc1ccc(SCC(=O)N2c3ccccc3Sc3ccccc32)cc1,-6.6*,-6.6,i,i,i,
COCCn1c(SCC(=O)N(C)c2ccccc2)nc2c([nH]c3ccccc32)c1=O,i,0.11,·,·,·,
Cc1cccc(-c2nnc(SCc3ccc(C#N)cc3)n2Cc2ccco2)c1,-8.8*,-8.8,-26%*,i,i,
CSc1ccc(OC2CCN(Cc3ccccc3)CC2)cc1,i,·,·,·,·,
Cc1ccc(OCC(=O)N(Cc2ccccc2)c2ccccn2)cc1,-8.2*,-8.2,i,i,i,
Cc1ccc(S(=O)(=O)N2CCN(C(=S)NCc3ccc4c(c3)OCO4)CC2)cc1,i,·,·,·,·,
COCCN1CCN(Cc2nc(Cc3ccc(OC)c(OC)c3)no2)CC1,i,1.3,·,·,·,
CCN(CC(=O)NCc1ccc(F)cc1)C(=O)CN1CCN(c2cc(Cl)ccc2C)CC1,-9.5*,-9.5,-26%*,i,i,KCNQ2 patch conf=+
COc1ccc(C(c2c(O)ccc3ccccc23)N2CCOCC2)c(OC)c1 (stereo not given),-10*,-10,-32%*,i,i,KCNQ2 patch conf=i
O=[N+]([O-])c1nn(-c2ccc3c(c2)OCCO3)n(O)c1=NC1CCCCC1,i,0.86,·,·,·,
COc1ccc(Br)c(C(=O)N(C)CC(=O)Nc2ccc(N3CCOCC3)cc2)c1,i,1.1,·,·,·,
COc1ccc2oc(C(=O)N3CCN(c4ncccn4)CC3)c(C)c2c1,i,0.12,·,·,·,
COc1cccc(NC(=O)COC(=O)Cc2ccc(Cl)cc2)c1,i,0.88,·,·,·,
Cn1nc(C(F)(F)F)c(-c2ccc(F)cc2)c1NC(=O)c1cccnc1,i,·,·,·,·,
CCOC(=O)CN1C(=O)N[C@@H](c2cccc(F)c2)C(C(C)=O)=C1C,i,·,·,·,·,
O=S(=O)(NCCSCc1ccc(Cl)cc1Cl)c1ccc2c(c1)OCCO2,i,·,·,·,·,
CC1CCCCN1S(=O)(=O)c1ccc(S(=O)(=O)N2CCN(C)CC2)cc1 (stereo not given),i,·,·,·,·,
